Screening data: PubChem, National Center for Advancing Translational Sciences (NCATS)
Hits are enriched below; roughly 2.7% of the tested compounds scored in any of these assays.
BRCA1 expr act – activators of BRCA1 expression; MCF7-BRCA1-FFLuc reporter, luminescence, 48 h; response scale: scaled: vehicle 0%, 10 µM genistein 100%; Potency, µM (top dose mostly 46.1 µM), for the others: top-dose activation, usual class: activators; 380,000 compounds, 1.1% hits; AID 624202; further: nearly all actives have a fitted effect of over 80% in size
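Luminescence from a BRCA1-driven firefly luciferase in MCF7 cells was the read-out, taken 15 min after substrate addition following 48 h compound exposure at 37 °C. Data were normalized to a 10 microM genistein control and DMSO vehicle.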
GLP1R inv ag – inverse agonists of human GLP-1 receptor | P43220 | HEK293 GLP-1R CRE-luciferase, luminescence, 24 h; GLP-1R form is constitutively active | Potency, µM (doses to about 38.3 µM), without a hit: at the highest dose activity change, negative = inhibition, hits mostly inhibitors | 410,000 compounds, 1.6% hits; further: on the % scale 0 is the no-effect control and ±100 the full control effect; nearly all actives have a fitted effect of over 55% in size
Target sequence (P43220 whole entry, looked up): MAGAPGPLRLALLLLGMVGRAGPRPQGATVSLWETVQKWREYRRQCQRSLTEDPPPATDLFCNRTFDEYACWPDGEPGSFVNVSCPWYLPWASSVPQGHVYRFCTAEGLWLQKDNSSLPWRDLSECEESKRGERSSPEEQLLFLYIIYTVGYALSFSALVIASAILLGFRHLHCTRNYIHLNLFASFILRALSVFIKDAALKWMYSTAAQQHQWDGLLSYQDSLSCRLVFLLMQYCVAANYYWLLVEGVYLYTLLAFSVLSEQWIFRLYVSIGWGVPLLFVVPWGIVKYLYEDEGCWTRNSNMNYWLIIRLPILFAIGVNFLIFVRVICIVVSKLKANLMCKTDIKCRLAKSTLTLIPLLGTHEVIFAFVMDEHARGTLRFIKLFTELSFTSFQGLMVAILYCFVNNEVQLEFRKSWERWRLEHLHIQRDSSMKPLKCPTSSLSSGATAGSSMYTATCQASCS
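Luminescence readout: a drop in cAMP-driven luciferase signal flags inverse agonism at a constitutively active GLP-1R stably expressed in HEK293. Compound exposure lasted 24 hr at 37 deg C, 5% CO2.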
a7 integrin act – activates integrin-mediated alleviation for muscular dystrophy; alpha7betagal myoblasts, beta-gal FDG fluorescence, 48 h; Potency, µM (highest dose often 38.3 µM), for the others: at the highest dose activation, hits mostly activators; 350,000 compounds, 0.064% hits;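 further: 100% = response of the positive control SU9516; nearly all actives have a fitted effect of over 60% in size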
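Alpha7betagal+/- myoblasts (passage 13) were plated 16-24 hr, then exposed to compounds (1:260 dilution of DMSO stock) for 48 hours at 37C. After MPER lysis, β-galactosidase reporter activity was read as FDG fluorescence (ex 480/em 540) after 30 minutes.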
HEK293 tox – cytotoxicity in counter-screen for GLP-1R inverse agonists; HEK293 cAMP-luciferase reporter cells, luminescence, 24 h; Potency, µM (series often up to 38.3 µM), inactives show top-dose activity change, negative = inhibition, most hits filed as inhibitors; 410,000 compounds, 0.13% hits;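 further: loss of luciferase light is scored as toxicity; on the % scale 0 is the no-effect control and ±100 the full control effect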
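Quantitative HTS format, 1536 wells, 200 cells/uL seeded. Compounds: 23 nL, 24 h, 37 °C. Detection: luciferase reagent, luminescence at 12 min RT; decreased signal taken as cytotoxic.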
GLP-1R agonist – activates the human GLP-1 receptor; P43220; HEK293 GLP-1R CRE-luciferase, luminescence, 4-6 h; cells express a hypersensitive GLP-1R form; Potency, µM (series often up to 45.6 µM), without a hit: at the highest dose activation, usual class: activators; 380,000 compounds, 0.007% hits; further: % of control where 0% means no effect
Active calls of the source: *; ? = inconclusive; · = no result given; [ ] = remark or other dose. The call rests on the fitted dose curve; in most records, active means well fitted curve in the direction sought with a large enough effect; inconclusive means small, poorly fitted or top-dose-only effect, or another doubt; inactive means no such curve, though single readings can be large; an effect the other way counts as inactive or inconclusive. Potency means the concentration at half of the fitted maximal effect.

SMILES	BRCA1 expr act	GLP1R inv ag	a7 integrin act	HEK293 tox	GLP-1R agonist
O=c1c2ccccc2cnn1Cc1ccc(Cl)c(Cl)c1	-20.4%	10µM*	?	12.1%	34.4%
Cc1ccc(F)cc1NC(=O)CCC(=O)c1cccs1	-3.8%	1.2%	-5.5%	-6.8%	-2.4%
CCc1cccc(NC(=O)CN(c2ccc(C)cc2)S(=O)(=O)c2cccs2)c1	-63.3%	?	·	1.9%	-3.8%
CCc1cccc(C)c1NC(=O)CSc1nc(C)cc(C)c1C(=O)Nc1ccccc1	·	-30.6%	·	-15.4%	·
C/C(=N\NC(=S)NCc1ccccc1)c1ccc(Br)cc1	-18.1%	?	?	?	25.8%
O=C(Nc1ccc(OC(F)(F)F)cc1)Nc1cccc([N+](=O)[O-])c1	-57.7%	2.51µM*	-66.9%	5.62µM*	-14.8%
Cc1ccsc1C(=O)OCC(=O)N1CCc2ccccc2C1	7.94µM*	?	-6.4%	-3.5%	7.1%
CN(C)c1ccc(/C=C\C=C/c2ccnc3ccccc23)cc1	6.1%	·	·	·	·
COc1ccc(OC)c(S(=O)(=O)N/N=C\c2ccc3c(c2)OCO3)c1	12.6µM*	16.8%	2.6%	-14.0%	12.5%
Cn1cccc1C(=O)C(=O)Nc1ccccc1	7.08µM*	-20.6%	32.1%	-4.2%	-18.4%
Cc1ccc(C(=O)NCCSC(C)(C)C)cc1[N+](=O)[O-]	11.2µM*	-0.6%	18.9%	-21.1%	-4.0%
Cc1ncoc1C(=O)N1CCc2c([nH]c3ccccc23)C1C1CCCCC1 (stereo not given)	0.4%	10µM*	?	66.6%	-9.8%
c1ccc2c(c1)ncn2-c1ncnc2sc3c(c12)CCCC3	0.9%	4.47µM*	12.3%	-28.9%	5.1%
COCCn1c(C)cc(O)c(C(c2ccccc2Cl)N2CCCCC2)c1=O (stereo not given)	·	-17.0%	·	4.4%	·
CCS(=O)(=O)N1CCC(c2nc(-c3ccc(C)cc3)no2)CC1	29.9%	67.6%	-20.3%[7.66 µM]	6.2%	3.0%
Cc1cccc(C(=O)Nc2ccc(N3CC=C(c4ccccc4C)CC3)c(C(=O)O)c2)c1	·	0.8%	·	0.1%	·
O=C(CCSc1ccccc1)NCCSCc1ccccc1	3.8%	?	-5.2%	-5.6%	26.0%
Oc1ccc(/C=N/Nc2ncc(Cl)cc2Cl)cc1	12.6µM*	?	14.7%	4.6%	9.2%
CCOC(=O)c1[nH]c2ccccc2c1NC(=O)c1c(F)cccc1F	2.1%	6.3%	·	0.4%	-2.3%
COc1ccc(S(=O)(=O)N/N=C\c2ccc3c(c2)OCO3)c(OC)c1	-39.7%	7.3%	?	-3.6%	6.1%
Cc1c(C(=O)Nc2ccc(F)cc2F)nnn1-c1ccccc1Br	·	?	·	2.0%	·
O=C(CSc1ccccc1)N(c1ccc(Br)cc1)c1nccs1	7.8%	11.2µM*	6.5%	-1.1%	13.2%
Cc1ccccc1NC(=O)c1nc(S(C)(=O)=O)ncc1N(Cc1ccco1)Cc1sccc1C	·	-22.9%	·	-2.4%	·
Cc1occc1-c1nnc(SCC(=O)NC2CCCC2)n1-c1ccccc1	-34.2%	11.2µM*	-0.1%	-3.6%	0.4%
Cc1ccc(S(=O)(=O)N(CC(=O)N2CCc3ccccc3C2)c2ccc(C)c(C)c2)cc1	·	11.2µM*	·	-9.5%	·
SMILES	BRCA1 expr act	GLP1R inv ag	a7 integrin act	HEK293 tox	GLP-1R agonist
CN(C)c1ccc(C(CNC(=O)c2cccs2)N(C)C)cc1 (stereo not given)	12.6µM*	10.0%	-2.5%	6.2%	8.3%
COc1ccc(NC(=O)c2c(NCc3cccc(F)c3)sc3c2CCC3)c(OC)c1	·	-20.5%	·	-6.0%	·
Cc1ccc(NC(=O)C2CCN(c3nc4ccccc4nc3C(F)(F)F)CC2)cc1F	-6.6%	2.9%	·	3.3%	·
CC(C)Oc1ccccc1C1C=C(C(=O)O)Nc2ncnn21 (stereo not given)	6.1%	22.9%	·	3.3%	1.7%
O=C(c1ccc(OC2CCN(CCc3ccccc3)CC2)cc1)N1CCCC(CCCO)C1 (stereo not given)	-0.3%	11.2µM*	-32.8%	-14.2%	2.2%
Cc1cc(/C=N/NC(=O)c2ccncc2)c(C)n1-c1ccccc1	7.94µM*	-18.7%	-6.7%	-5.4%	10.2%
COc1ccc2[nH]c(=O)c(-c3noc(-c4ccccc4)n3)cc2c1	5.62µM*	59.5%	?	56.2%	7.0%
O=C(/C=C/c1ccc(Cl)cc1Cl)Nc1cccc(S(=O)(=O)NC2=NCCC2)c1	?	?	-17.9%	-4.6%	-0.2%
Cc1ccc2oc(-c3cccc(NC(=O)COc4ccc(Cl)cc4C)c3C)nc2c1	2.4%	·	·	·	·
CC(=O)N1CCc2cc(S(=O)(=O)NCCC(=O)Nc3ccc4c(c3)OCCO4)ccc21	11.2µM*	19.7%	35.8%	2.5%	3.4%
CCOC(=O)CC(=O)Nc1ccc(C(=O)OCC)cc1	37.5%	28.5%	15.6%	-2.2%	3.2%
COC(=O)C1SCC2C(=O)N(Cc3ccc(F)cc3)CC(=O)N21 (stereo not given)	-9.3%	2.1%	8.91µM*	5.9%	-5.6%
O=C(NC(=S)Nc1cccc([N+](=O)[O-])c1)c1ccccc1	11.2µM*	2.3%	8.6%	-6.4%	-2.6%
COC(=O)C1SCC2C(=O)N(Cc3cccc(C)c3)CC(=O)N21 (stereo not given)	2.2%	14.0%	16.7%	2.4%	0.9%
O=C(N/N=C(\CC(=O)c1cccs1)C(F)(F)F)c1cccnc1	-26.3%	2.24µM*	-22.0%	3.2%	3.7%
COc1ccc2nc(C)cc(NCc3cccc(C(F)(F)F)c3)c2c1	-70.9%	2.82µM*	-35.1%	?	4.2%
COc1ccc(CNc2nc3nc(C)c(Cl)c(C)n3n2)cc1	?	97.5%	10.9%	9.0%	?
CCCCCCCCCC[n+]1ccc(/C=C/c2ccc(N(C)C)cc2)c2ccccc21	-79.6%	·	·	·	·
COc1ccc(NC(=O)CN(C)C(=O)CNC(=O)c2sc3ccccc3c2Cl)cc1	7.94µM*	6.4%	-20.7%	1.9%	-2.0%
CCOc1ccccc1C(=O)Nc1nc2c(s1)CC(C)CC2 (stereo not given)	·	6.8%	·	14.6%	·
